Source: PubChem BioAssay (Tox21)
Inconclusive results are not listed. Activity calls are given as the source filed them. Calls come from the whole dose curve.

What was measured:
[1] = target: Acetylcholinesterase (Homo sapiens) (UniProt P22303); experiment: Acetylcholinesterase (AChE) small molecule antagonists: colormetric cell-based qHTS assay (AID 1347395); note: nearly all actives have a fitted effect of over 30% in size
Procedure, shortened: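 Homogeneous whole-cell format. SH-SY5Y cells seeded overnight, dosed with compound (30 min, 37 C, 5% CO2), then given DTNB/acetylthiocholine cocktail for 90 min at 37 C; colorimetric signal.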

[2] = target: Acetylcholinesterase (Homo sapiens) (UniProt P22303); experiment: Acetylcholinesterase (AChE) small molecule antagonists: enzyme-based qHTS assay (AID 1347397); conditions: Potency: AChE enzyme activity inhibition; outcome: AChE enzyme activity inhibition; note: nearly all actives have a fitted effect of over 55% in size
Procedure, shortened: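 Human recombinant acetylcholinesterase; substrate acetylthiocholine; thiocholine quantified with DTNB (colorimetric). Compound preincubation 30 min RT; reaction 10 min RT.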

[3] = target: Acetylcholinesterase (Homo sapiens) (UniProt P22303); experiment: Acetylcholinesterase (AChE) small molecule antagonists: fluorescence cell-based qHTS assay (AID 1347398); conditions: Potency: AChE activity; outcome: AChE activity; note: nearly all actives have a fitted effect of over 50% in size
Procedure, shortened: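 Thiocholine generated from acetylthiocholine by SH-SY5Y cell AChE is detected with Thiolite Green (Ex/Em 490/520 nm) after 40 min at room temperature, following 30 min compound pretreatment at 37 C.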

[4] = target: Acetylcholinesterase (Homo sapiens) (UniProt P22303); experiment: Acetylcholinesterase (AChE) small molecule antagonists: enzyme-based qHTS assay with human liver microsomes (AID 1347399); conditions: Potency: qHTS inhibition; outcome: qHTS inhibition; note: nearly all actives have a fitted effect of over 60% in size
Procedure, shortened: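 Recombinant human AChE (50 mU/mL in the enzyme mix) and human liver microsomes (0.25 mg/mL final) were preincubated with compound and NADPH (0.25 mg/mL final) for 30 min at 37 C. Acetylthiocholine/DTNB was then added; thiocholine was read colorimetrically after 10 min at room temperature.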

Measured: Potency

Chain of Acetylcholinesterase (Homo sapiens) (P22303 whole entry, looked up): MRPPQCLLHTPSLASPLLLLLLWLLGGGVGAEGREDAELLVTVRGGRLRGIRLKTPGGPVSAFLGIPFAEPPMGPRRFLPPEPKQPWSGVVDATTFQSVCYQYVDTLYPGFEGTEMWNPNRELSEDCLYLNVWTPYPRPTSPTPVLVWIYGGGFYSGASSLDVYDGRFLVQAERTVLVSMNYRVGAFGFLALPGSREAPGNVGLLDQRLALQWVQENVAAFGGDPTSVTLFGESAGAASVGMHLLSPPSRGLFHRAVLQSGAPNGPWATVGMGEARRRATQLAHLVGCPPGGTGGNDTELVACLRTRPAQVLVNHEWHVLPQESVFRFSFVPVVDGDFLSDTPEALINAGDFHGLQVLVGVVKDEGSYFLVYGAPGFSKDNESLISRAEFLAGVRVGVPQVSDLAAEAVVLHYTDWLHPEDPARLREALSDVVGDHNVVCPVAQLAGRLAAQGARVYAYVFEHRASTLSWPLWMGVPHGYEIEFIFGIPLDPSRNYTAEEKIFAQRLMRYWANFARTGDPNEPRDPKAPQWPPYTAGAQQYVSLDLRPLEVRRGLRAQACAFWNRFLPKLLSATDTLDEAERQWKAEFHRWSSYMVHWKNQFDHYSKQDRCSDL

CCCCCCCCSCc1cc(C)c(O)c(CSCCCCCCCC)c1
inactive: [1] | [2] | [3] | [4]

C[C@@H](O)[C@H]1C(=O)N2C(C(=O)O)=C(SCCN=CN)C[C@H]12
inactive: [1] | [2] | [3] | [4]

OC[C@@H](O)[C@H](O)[C@@H](O)[C@@H](O)CO
inactive: [1] | [2] | [3] | [4]

O=C(O)C(O)[C@H](O)[C@@H](O)[C@H](O)[C@H](O)CO (some centres not stated)
inactive: [1] | [2] | [3] | [4]

CCCCC(CC)COP(=O)(O)O (configuration not stated)
inactive: [1] | [2] | [3] | [4]

O=c1c(O)c(-c2ccc(O)cc2O)oc2cc(O)cc(O)c12
inactive: [1] | [2] | [3] | [4]

CCCCCCCCOCCCN
inactive: [1] | [2] | [3] | [4]

C=CC1CO1 (configuration not stated)
inactive: [1] | [2] | [3] | [4]

N#Cc1ccc(C/C(=N/NC(=O)Nc2ccc(OC(F)(F)F)cc2)c2cccc(C(F)(F)F)c2)cc1
inactive: [1] | [2] | [3] | [4]

O=C(C(=O)c1ccco1)c1ccco1
inactive: [1] | [2] | [3] | [4]

N=C(N=C(N)N)N1CCOCC1
inactive: [1] | [2] | [3] | [4]

c1ccc(B(c2ccccc2)c2ccccc2)cc1
inactive: [1] | [2] | [3] | [4]

COc1ccc2c(c1)c1c3n2CCN(C)C3=NCC1
inactive: [1] | [2] | [3] | [4]

OC1(c2ccc(Cl)cc2)CCNCC1
inactive: [1] | [2] | [3] | [4]

C=C1C[C@@]23CC[C@H]4[C@@](C)(CCC[C@@]4(C)C(=O)O[C@@H]4O[C@H](CO)[C@@H](O)[C@H](O)[C@H]4O)[C@@H]2CC[C@]1(O[C@@H]1O[C@H](CO)[C@@H](O)[C@H](O[C@@H]2O[C@H](CO)[C@@H](O)[C@H](O)[C@H]2O)[C@H]1O[C@@H]1O[C@H](CO)[C@@H](O)[C@H](O)[C@H]1O)C3
inactive: [1] | [2] | [3] | [4]

CC(C)[C@H]1CC[C@H](C)C[C@@H]1O
inactive: [1] | [2] | [3] | [4]

C[Si](Cl)(c1ccccc1)c1ccccc1
inactive: [1] | [2] | [3] | [4]

NS(=O)(=O)c1ccccc1Cl
inactive: [1] | [2] | [3] | [4]

COc1ccc(C(=O)c2ccc(OC)cc2O)c(O)c1
inactive: [1] | [2] | [3] | [4]

O=C(/C=C/c1ccccc1)OC/C=C/c1ccccc1
inactive: [1] | [2] | [3] | [4]

CC(=O)OCCc1ccccc1
inactive: [1] | [2] | [3] | [4]

CCCCC1C(=O)N(c2ccccc2)N(c2ccc(O)cc2)C1=O (configuration not stated)
inactive: [1] | [2] | [3] | [4]

COCCCC/C(=N\OCCN)c1ccc(C(F)(F)F)cc1
inactive: [1] | [2] | [3] | [4]

CCCCCCC#CC(=O)OC
inactive: [1] | [2] | [3] | [4]

CNCCCC1c2ccccc2C=Cc2ccccc21
inactive: [1] | [2] | [3] | [4]

O=c1cccccc1O
inactive: [1] | [2] | [3] | [4]

CCCOC(=O)c1ccc(N)cc1
inactive: [1] | [2] | [3] | [4]

N#CCCOCCOCCC#N
inactive: [1] | [2] | [3] | [4]

Cc1ccc(C(N)=O)cc1N
inactive: [1] | [2] | [3] | [4]

CC1=CCC(C(C)C)C=C1 (configuration not stated)
inactive: [1] | [2] | [3] | [4]

C=C(C)C(=O)OC1CC(C)CC(C)(C)C1 (configuration not stated)
inactive: [1] | [2] | [3] | [4]

CCCCN(CCCC)C(C(N)=O)c1ccc(OC)cc1 (configuration not stated)
inactive: [1] | [2] | [3] | [4]

CCCCN1C(=O)[C@@H]([C@H](O)C2CCCCC2)NC(=O)C12CCN(Cc1ccc(Oc3ccc(C(=O)O)cc3)cc1)CC2
inactive: [1] | [2] | [3] | [4]

CC(C)(C)c1ccc(OCC2CO2)cc1 (configuration not stated)
inactive: [1] | [2] | [3] | [4]

CCc1cccc(CC)c1NC(=O)CN(CC(=O)O)CC(=O)O
inactive: [1] | [2] | [3] | [4]

O=C(O)COCC(=O)O
inactive: [1] | [2] | [3] | [4]

Cc1cccc([N+](=O)[O-])c1C(=O)O
inactive: [1] | [2] | [3] | [4]

C#C[C@]1(OC(C)=O)CC[C@H]2[C@@H]3CCC4=C[C@@H](OC(C)=O)CC[C@@H]4[C@H]3CC[C@@]21C
inactive: [1] | [2] | [3] | [4]

CN1CCN(C2=Nc3ccccc3Sc3ccc(Cl)cc32)CC1
inactive: [1] | [2] | [3] | [4]

COC(=O)[C@H]1[C@H]2C[C@@H]3c4[nH]c5cc(OC)ccc5c4CCN3C[C@H]2C[C@@H](OC(=O)COc2ccc(OC)cc2)[C@@H]1OC
inactive: [1] | [2] | [3] | [4]

CCOC(=O)COC(=O)c1cc(Oc2ccc(C(F)(F)F)cc2Cl)ccc1[N+](=O)[O-]
inactive: [1] | [2] | [3] | [4]

Cc1cc(C)c(NC(=O)CN(CC(=O)O)CC(=O)O)c(C)c1Br
inactive: [1] | [2] | [3] | [4]

O=C(OCCN1CCOCC1)c1cccnc1Nc1cccc(C(F)(F)F)c1
inactive: [1] | [2] | [3] | [4]
